The record followed here is PubChem BioAssay (Tox21).

Results filed as inconclusive are left out. Entries that show only a call come without a potency. Active and inactive are the calls of the source. Calls follow the shape of the dose curve; as a rule, active = well fitted activation curve with a large enough effect in the repeat runs; inconclusive = weak or mixed curves; inactive = flat fitted curve, though single readings scatter.

In this test the target is Nuclear receptor subfamily 1 group I member 2 (Homo sapiens) (UniProt O75469). Briefly: Human pregnane X receptor (PXR) activation by small molecules, qHTS assay (AID 1346985). Also: nearly all actives have a fitted effect of over 40% in size. As to conditions: DPX-2 HepG2 CYP3A4-luciferase, 24 h; series mostly up to 38.3 µM. Put shortly:
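DPX-2 cells (HepG2 co-transfected with a PXR response element and a CYP3A4-promoter luciferase construct) were seeded at 2,000 per well, rested 5 hr at 37C, then exposed to DMSO-dissolved compounds for 24 hr. Activation was read as luciferase luminescence.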
With `O=C(O)c1nc(=O)[nH]c(=O)[nH]1`, the Potency result is “inactive”.
As to `CC(=O)N=c1sc(S(N)(=O)=O)nn1C`, the Potency entry was “inactive”.
Consider `C[N@+]12CCCC[C@@H]1CCC(=C(c1cccs1)c1cccs1)C2`, for which the Potency result was “inactive”.
As for `CC[C@@]1(O)C[C@H](O[C@H]2C[C@H](N(C)C)[C@H](O[C@H]3C[C@H](O)[C@H](O[C@H]4CCC(=O)[C@H](C)O4)[C@H](C)O3)[C@H](C)O2)c2c(cc3c(c2O)C(=O)c2c(O)cccc2C3=O)[C@H]1C(=O)OC`, the entry is “inactive”; as for `C/C1=C2N=C(/C=C3N=C(/C(C)=C4\[N-][C@@](C)([C@@H]5N=C1[C@](C)(CCC(=O)NCC(C)OP(=O)(O)O[C@H]1[C@@H](O)[C@@H](n6cnc7cc(C)c(C)cc76)O[C@@H]1CO)[C@H]5CC(N)=O)[C@@](C)(CC(N)=O)[C@@H]4CCC(N)=O)[C@@](C)(CC(N)=O)[C@@H]\3CCC(N)=O)C(C)(C)[C@@H]/2CCC(N)=O.CC(=O)O.[Co]` (some centres not stated), “inactive”.
As for `CC1(C)S[C@@H]2[C@H](NC(=O)C(C(=O)O)c3ccsc3)C(=O)N2[C@H]1C(=O)O` (some centres not stated), the entry is “inactive”.
As for `CCCCC/C=C\CCC(=O)N[C@H]1[C@H](Oc2c3cc4cc2Oc2ccc(cc2Cl)[C@@H](O[C@@H]2O[C@H](CO)[C@@H](O)[C@H](O)[C@H]2NC(C)=O)[C@@H]2NC(=O)[C@H](NC(=O)[C@@H]4NC(=O)[C@H]4NC(=O)[C@@H](Cc5ccc(c(Cl)c5)O3)NC(=O)[C@H](N)c3ccc(O)c(c3)Oc3cc(O)cc4c3)c3ccc(O)c(c3)-c3c(O[C@H]4O[C@H](CO)[C@@H](O)[C@H](O)[C@@H]4O)cc(O)cc3[C@@H](C(=O)O)NC2=O)O[C@H](CO)[C@@H](O)[C@@H]1O`, the Potency entry is “inactive”.
